In PubChem BioAssay AID651598 (Sanford-Burnham Center for Chemical Genomics, 2012):
Where “and” joins values, the source holds several entries; their conditions need not be identical. Identical values can stand only once.

What follows are compounds tested against Apelin receptor (Homo sapiens) (UniProt P35414) (assay: APJ beta-arrestin recruitment blockade alongside CXCR6 – cell-based, DiscoveRx, panel, CHO-K1, counter-screen for CXCR6 antagonist project, SAR follow-up (AID 651598)). Conditions: CHO-K1 PathHunter beta-arrestin luminescence, antagonist mode; run 3, at 80 µM (top of the series).
Sequence of Apelin receptor (Homo sapiens) (P35414 whole entry, looked up): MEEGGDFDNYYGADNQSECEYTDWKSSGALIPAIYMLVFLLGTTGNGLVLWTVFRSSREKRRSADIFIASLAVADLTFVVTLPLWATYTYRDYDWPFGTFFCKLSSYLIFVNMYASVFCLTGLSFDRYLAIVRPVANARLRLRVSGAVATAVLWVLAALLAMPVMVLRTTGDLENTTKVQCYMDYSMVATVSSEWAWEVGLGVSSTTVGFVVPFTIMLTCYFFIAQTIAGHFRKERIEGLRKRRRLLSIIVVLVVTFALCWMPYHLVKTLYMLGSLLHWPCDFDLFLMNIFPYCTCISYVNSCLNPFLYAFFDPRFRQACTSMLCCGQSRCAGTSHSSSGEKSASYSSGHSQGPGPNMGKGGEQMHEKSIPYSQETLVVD

Row | SMILES | inhibition
1 | COc1cc(C(=O)NC2CCN(CC(=O)Nc3ccccc3)CC2)cc(OC)c1OC | 19.7%
2 | COc1cc(C(=O)NC2CC3CCCC(C2)N3CC(=O)Nc2ccccc2)cc(OC)c1OC (stereo not drawn) | -24.7% and 10.7% and 13.8%
3 | COc1cc(C(=O)NC2CC3CCC(C2)N3CC(=O)Nc2ccccc2)cc(OC)c1OC (stereo not drawn) | 2.29% and 12.1%
